According to PubChem BioAssay AID1159580 (chemical genetic matrix, 2015):
Where “and” joins values, the source holds several entries; their conditions need not be identical. Equal values may be shown once. The campaign covered roughly 5,500 compounds. About 2,000 (36%) were called active. Not shown: some 18% with an inconclusive outcome. Cut-off read from the data, not from the text of the source: active = normalized growth mostly below about 0.91 (no sharp cut-off); inconclusive = no clear call, values can overlap the other calls; inactive = mostly above about 0.92. This is one part of the list.

Assay: chemical genetic growth profiling, strain panel (AID 1159580);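 note: tested at 20 µM; growth read once vehicle control cultures reached saturation at 30 °C; 1 = growth at the plate median or of vehicle wells; lower values mean less growth of the strain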
Conditions: S. cerevisiae deletion strains, growth OD

Measured: normalized growth

CCN(CC)C(=S)SSC(=S)N(CC)CC
active: locus YAL013W, strain DEP1, hits give low values 0.0629 and 0.897 | locus YAL021C, strain ccr4, hits give low values 0.0672 | locus YAL026C, strain drs2, hits give low values 0.0682 | locus YAL030W, strain snc1, hits give low values 0.0564 | locus YAL040C, strain CLN3, hits give low values 0.308 | locus YBL061C, strain skt5, hits give low values 0.062 | locus YBR009C, strain hhf1, hits give low values 0.0652 | locus YBR021W, strain FUR4, hits give low values 0.0934 | locus YBR023C, strain chs3, hits give low values 0.0638 | locus YBR171W, strain sec66, hits give low values 0.0771 | locus YBR229C, strain ROT2, hits give low values 0.426 | locus YBR231C, strain swc5, hits give low values 0.0656 | locus YBR279W, strain paf1, hits give low values 0.063 | locus YCL011C, strain gbp2, hits give low values 0.0576 | locus YCL016C, strain dcc1, hits give low values 0.065 | locus YCL029C, strain bik1, hits give low values 0.135 | locus YCL061C, strain MRC1 (second series), hits give low values 0.936 | locus YCL061C, strain MRC1, hits give low values 0.0667 | locus YCL069W, strain vba3, hits give low values 0.0629 | locus YCR088W, strain abp1, hits give low values 0.062 | locus YDL005C, strain med2, hits give low values 0.0753 | locus YDL035C, strain GPR1, hits give low values 0.0484 | locus YDL040C, strain nat1, hits give low values 0.0568 | locus YDL074C, strain BRE1, hits give low values 0.0817 | locus YDL101C, strain DUN1, hits give low values 0.068 | locus YDL134C, strain PPH21, hits give low values 0.0516 | locus YDL185W, strain tfp1, hits give low values 0.788 | locus YDL192W, strain arf1, hits give low values 0.0621 | locus YDR001C, strain nth1, hits give low values 0.0666 | locus YDR069C, strain doa4, hits give low values 0.0647 | locus YDR101C, strain arx1, hits give low values 0.101 | locus YDR137W, strain rgp1, hits give low values 0.0968 | locus YDR150W, strain NUM1, hits give low values 0.0605 | locus YDR159W, strain sac3, hits give low values 0.0932 | locus YDR162C, strain NBP2, hits give low values 0.0518 | locus YDR195W, strain ref2 0.121 | locus YDR297W, strain sur2, hits give low values 0.0658 | locus YDR318W, strain mcm21, hits give low values 0.0632 | locus YDR334W, strain swr1, hits give low values 0.066 | locus YDR335W, strain msn5, hits give low values 0.0613 | locus YDR388W, hits give low values 0.0574 | locus YDR392W, strain spt3, hits give low values 0.103 | locus YDR502C, strain sam2, hits give low values 0.0592 | locus YEL003W, strain gim4, hits give low values 0.0548 | locus YEL037C, strain rad23, hits give low values 0.0581 | locus YEL061C, strain CIN8 (second series), hits give low values 0.0638 | locus YEL061C, strain CIN8, hits give low values 0.0531 | locus YER015W, strain faa2, hits give low values 0.0589 | locus YER016W, strain bim1, hits give low values 0.0621 | locus YER110C, hits give low values 0.0748 | locus YER111C, strain swi4, hits give low values 0.0842 | locus YER155C, strain BEM2 (second series), hits give low values 0.092 | locus YER155C, strain BEM2, hits give low values 0.0787 | locus YER167W, strain BCK2, hits give low values 0.0526 | locus YFR010W, strain ubp6, hits give low values 0.0704 | locus YGL078C, strain dbp3, hits give low values 0.0558 | locus YGL086W, strain mad1, hits give low values 0.0539 | locus YGL167C, strain pmr1, hits give low values 0.0736 | locus YGL173C, strain kem1, hits give low values 0.0686 | locus YGL227W, strain vid30, hits give low values 0.0649 | locus YGL240W, strain doc1, hits give low values 0.0818 | locus YGL248W, strain PDE1, hits give low values 0.0479 | locus YGL253W, strain hxk2, hits give low values 0.0556 | locus YGR078C, strain PAC10, hits give low values 0.0528 | locus YGR135W, strain pre9, hits give low values 0.0614 | locus YGR229C, strain SMI1, hits give low values 0.0585 and 0.186 | locus YGR252W, strain gcn5, hits give low values 0.111 | locus YHR013C, strain ard1, hits give low values 0.114 | locus YHR027C, strain rpn1, hits give low values 0.0617 | locus YHR030C, strain SLT2, hits give low values 0.0521 and 0.114 | locus YHR079C, strain IRE1 (second series), hits give low values 0.0828 | locus YHR079C, strain IRE1, hits give low values 0.111 | locus YHR094C, strain hxt1, hits give low values 0.0606 | locus YHR129C, strain ARP1, hits give low values 0.0581 | locus YHR142W, strain chs7, hits give low values 0.0762 | locus YHR200W, strain rpn10, hits give low values 0.0631 | locus YIL066C, strain RNR3, hits give low values 0.0508 | locus YIL073C, strain SPO22, hits give low values 0.104 | locus YIL125W, strain kgd1, hits give low values 0.0593 | locus YIR030C, strain dcg1, hits give low values 0.0587 | locus YJL092W, strain hpr5, hits give low values 0.0611 | locus YJL095W, strain BCK1 (second series), hits give low values 0.0583 | locus YJL095W, strain BCK1, hits give low values 0.0582 and 0.114 | locus YJL115W, strain asf1, hits give low values 0.0765 | locus YJL129C, strain trk1, hits give low values 0.0869 | locus YJL134W, strain LCB3, hits give low values 0.0503 | locus YJL154C, strain vps35, hits give low values 0.0608 | locus YJL164C, strain tpk1, hits give low values 0.0649 | locus YJL166W, strain qcr8, hits give low values 0.0615 | locus YJL168C, strain set2, hits give low values 0.0602 | locus YJL187C, strain SWE1 (second series), hits give low values 0.102 | locus YJL187C, strain SWE1, hits give low values 0.0577 | locus YJR043C, strain POL32, hits give low values 0.0598 | locus YJR066W, strain TOR1, hits give low values 0.00329
inactive: locus YDR363W, strain ESC2, hits give low values 0.997
